As usually defined, the viability is a read-out of living cells in per cent, often relative to untreated cells.

The structures appear in SMILES notation. Calls of active or inactive are those of the source.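 The calls were made as follows: active = viability loss from added drug above about 55%, and viability with drug at most 40%, in both replicates (limit read from the data, passing the limit was not always enough); inconclusive = both conditions met in only one replicate; inactive = neither replicate meets both conditions.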

A short description of one assay: MRP1 drug-resistance reversers in H69AR cells – cell-based, doxorubicin co-treatment, pilot screen (AID 601). Particulars: H69AR cells + 2 uM doxorubicin, CellTiter-Glo, 72 h; at 10 µM; stronger effect = higher value.
Turning to `CC1(C)Cc2cccc(OCC(=O)O)c2O1`, the differential viability (reversal) was 7.61% (inactive).

As to `CCn1cc(C(=O)O)c(=O)c2cc(F)c(N3CCN(C(=O)Nc4ccccc4)CC3)cc21`, the differential viability (reversal) is -1.55% (inactive).

For the molecule `[O-][n+]1c2ccc3nonc3c2nn1-c1ccccc1Cl`, the differential viability (reversal) is 16.1% (inactive).

Take `Cc1oc(-c2ccccc2Cl)nc1CSCC(=O)N1CCCC1`: the differential viability (reversal) was 14.6% (inactive).

Turning to `CC(NC(=O)Cc1cccs1)c1ccc2c(c1)OCO2` (stereo not given), the differential viability (reversal) was 13.7% (inactive).

On to `O=C(NCc1ccco1)c1csc(Nc2ccccc2Cl)n1`, for which the differential viability (reversal) was -1.24% (inactive).

As to `O=C(Nc1ccc2c(c1)OCO2)C1CCCN1C(=O)Nc1ccccc1F` (stereo not given), the differential viability (reversal) is 8.28% (inactive).

For the molecule `COCCNC(=O)CC(NS(=O)(=O)c1ccc(NC(C)=O)cc1)C(C)C` (stereo not given), the differential viability (reversal) was 11.4% (inactive).

For the molecule `Cc1ccc(S(=O)(=O)NCCN2CCOCC2)cc1C`, the differential viability (reversal) is -5.21% (inactive).

Turning to `Cc1n[nH]c(C)c1S(=O)(=O)N1CCN(c2ccccn2)CC1`, the differential viability (reversal) was 3.44% (inactive).

As to `COCCNC(=O)CN(C)S(=O)(=O)c1ccc2c(c1)OCCO2`, the differential viability (reversal) was 12% (inactive).

Consider `Cc1cc(C(F)F)n2nc(C(=O)Nc3ccc(S(=O)(=O)N4CCCCCC4)cc3)nc2n1`, for which the differential viability (reversal) is -1.62% (inactive).

With `O=C(O)C1C2C=CC(O2)C1C(=O)NCc1ccc(Cl)cc1` (stereo not given), the differential viability (reversal) is 7.33% (inactive).

Consider `Cc1ccc(NC2c3ncccc3C(=O)N2C2CCCCC2)cc1C` (stereo not given), for which the differential viability (reversal) was -4.25% (inactive).

Turning to `C=CCOc1ccc(C2C(C(=O)c3ccco3)=C(O)C(=O)N2Cc2cccnc2)cc1` (stereo not given), the differential viability (reversal) is 2.87% (inactive).

For the molecule `COCCNC(=O)C(c1ccncc1)N(C(=O)Cn1nnc2ccccc21)c1ccc(OC)cc1` (stereo not given), the differential viability (reversal) is 9.12% (inactive).

Consider `CCOc1ccc(NC(=O)CSc2nnc(Cc3cccn3C)n2-c2ccc(OC)cc2)cc1`, for which the differential viability (reversal) is -5.27% (inactive).

`CCOC(=O)N1CCC(O)(c2cc(C)c(C)cc2C)CC1`: the differential viability (reversal) is 9.24% (inactive).

Regarding `Clc1cccc(Nc2c3c(nc4ncnn24)CCC3)c1`, the differential viability (reversal) was -5.48% (inactive).

For `O=c1cc(-c2ccc(Cl)cc2)[nH][nH]1`, the differential viability (reversal) was 5.75% (inactive).

For the molecule `Cc1nc(N)c(C#N)c(-c2cccnc2)c1C`, the differential viability (reversal) was -13.1% (inactive).

Take `CCOC(=O)c1c(NC(=O)OC)sc(C(=O)N(C)C)c1C`: the differential viability (reversal) is 20% (inactive).

Regarding `O=C(NCCO)c1scc2c1OCCO2`, the differential viability (reversal) is -7.95% (inactive).

For the molecule `c1ccc2c(c1)Cn1c-2nc2ccccc21`, the differential viability (reversal) is -1.54% (inactive).

Consider `CCOC(=O)C1=C(C)Nc2ncnn2C1c1ccccc1F` (stereo not given), for which the differential viability (reversal) is -5% (inactive).

In the case of `Cc1nc2ccc(NC(=O)N3CCOCC3)cc2s1`, the differential viability (reversal) is 4.26% (inactive).

Consider `Nc1nnnn1/N=C/c1ccccc1OCc1ccccc1`, for which the differential viability (reversal) was 8.29% (inactive).

Regarding `COc1cccc(-c2noc(-c3cccs3)n2)c1`, the differential viability (reversal) is -29.2% (inactive).

Take `CC1CCN(S(=O)(=O)c2ccc(S(=O)(=O)NCC(=O)C(C)(C)C)cc2)CC1`: the differential viability (reversal) was 6.57% (inactive).

As to `OCCN1CCN(CC(O)COc2ccc3ccccc3c2)CC1` (stereo not given), the differential viability (reversal) is 10% (inactive).

For the molecule `O=C(NCc1cccnc1)c1ccccc1Br`, the differential viability (reversal) was 0.945% (inactive).

For `C=CCNC(=O)c1cccc(Br)c1`, the differential viability (reversal) is -9.44% (inactive).

Turning to `CC(c1nnc(SCC(=O)Nc2sccc2C#N)n1-c1ccc(Cl)cc1)N(C)C` (stereo not given), the differential viability (reversal) was -5.88% (inactive).

In the case of `O=C(c1cc(S(=O)(=O)N2CCOCC2)ccc1F)N1CCCc2ccccc21`, the differential viability (reversal) was -3.44% (inactive).

Turning to `CC(C)Oc1ccc(N2CC(C(=O)Nc3ccccc3F)CC2=O)cc1` (stereo not given), the differential viability (reversal) was 8.51% (inactive).

For `COCCn1c(C23CC4CC(CC(C4)C2)C3)n[nH]c1=S`, the differential viability (reversal) was 1.57% (inactive).

Regarding `COc1cccc(C2=Nn3c(nnc3-c3ccccc3O)SC2)c1`, the differential viability (reversal) is -18.5% (inactive).

For the molecule `COc1cc(OC)c(OC)cc1CN(C)CCc1ccccn1`, the differential viability (reversal) is -4.87% (inactive).

Turning to `CC(=O)c1c(C)nn(CC(O)COc2ccc3c(c2)CCC3)c1C` (stereo not given), the differential viability (reversal) is 3.44% (inactive).

For `Cc1cccn2cc(-c3ccccc3)nc12`, the differential viability (reversal) was 11.1% (inactive).

The assay is the same for the next values; noted with them: H69AR cells + 2 uM doxorubicin, CellTiter-Glo, 72 h; measured here: viability with 2 uM doxorubicin; at 10 µM; stronger effect = lower value.
For `CC1(C)Cc2cccc(OCC(=O)O)c2O1`, the viability amounted to 87.8%.

As for `CCn1cc(C(=O)O)c(=O)c2cc(F)c(N3CCN(C(=O)Nc4ccccc4)CC3)cc21`, the viability was determined as 81.1%.

For `[O-][n+]1c2ccc3nonc3c2nn1-c1ccccc1Cl`, the viability came to 79%.

Regarding `Cc1oc(-c2ccccc2Cl)nc1CSCC(=O)N1CCCC1`, the viability came out at 85%.

`CC(NC(=O)Cc1cccs1)c1ccc2c(c1)OCO2` (stereo not given): the viability worked out at 86.2%.

Regarding `O=C(NCc1ccco1)c1csc(Nc2ccccc2Cl)n1`, the viability came to 79.4%.

As for `O=C(Nc1ccc2c(c1)OCO2)C1CCCN1C(=O)Nc1ccccc1F` (stereo not given), the viability is 87.9%.

As to `COCCNC(=O)CC(NS(=O)(=O)c1ccc(NC(C)=O)cc1)C(C)C` (stereo not given), the viability was determined as 83.7%.

With `Cc1ccc(S(=O)(=O)NCCN2CCOCC2)cc1C`, the viability was determined as 91.3%.

As for `Cc1n[nH]c(C)c1S(=O)(=O)N1CCN(c2ccccn2)CC1`, the viability is 99.8%.

In the case of `COCCNC(=O)CN(C)S(=O)(=O)c1ccc2c(c1)OCCO2`, the viability was 88.2%.

`Cc1cc(C(F)F)n2nc(C(=O)Nc3ccc(S(=O)(=O)N4CCCCCC4)cc3)nc2n1`: the viability came out at 84.9%.

Turning to `O=C(O)C1C2C=CC(O2)C1C(=O)NCc1ccc(Cl)cc1` (stereo not given), the viability stood at 96.6%.

As for `Cc1ccc(NC2c3ncccc3C(=O)N2C2CCCCC2)cc1C` (stereo not given), the viability is 97%.

Take `C=CCOc1ccc(C2C(C(=O)c3ccco3)=C(O)C(=O)N2Cc2cccnc2)cc1` (stereo not given): the viability turned out to be 88%.

On to `COCCNC(=O)C(c1ccncc1)N(C(=O)Cn1nnc2ccccc21)c1ccc(OC)cc1` (stereo not given), for which the viability came out at 95.1%.

With `CCOc1ccc(NC(=O)CSc2nnc(Cc3cccn3C)n2-c2ccc(OC)cc2)cc1`, the viability was 95.9%.

For the molecule `CCOC(=O)N1CCC(O)(c2cc(C)c(C)cc2C)CC1`, the viability came to 90.2%.

Consider `Clc1cccc(Nc2c3c(nc4ncnn24)CCC3)c1`, for which the viability was determined as 89.2%.

As to `O=c1cc(-c2ccc(Cl)cc2)[nH][nH]1`, the viability was 85.9%.

Regarding `Cc1nc(N)c(C#N)c(-c2cccnc2)c1C`, the viability turned out to be 115%.

For the molecule `CCOC(=O)c1c(NC(=O)OC)sc(C(=O)N(C)C)c1C`, the viability worked out at 87.9%.

`O=C(NCCO)c1scc2c1OCCO2`: the viability was determined as 102%.

For `c1ccc2c(c1)Cn1c-2nc2ccccc21`, the viability is 79.9%.

`CCOC(=O)C1=C(C)Nc2ncnn2C1c1ccccc1F` (stereo not given): the viability came out at 101%.

`Cc1nc2ccc(NC(=O)N3CCOCC3)cc2s1`: the viability was found to be 85.6%.

Turning to `Nc1nnnn1/N=C/c1ccccc1OCc1ccccc1`, the viability is 87%.

In the case of `COc1cccc(-c2noc(-c3cccs3)n2)c1`, the viability amounted to 111%.

Turning to `CC1CCN(S(=O)(=O)c2ccc(S(=O)(=O)NCC(=O)C(C)(C)C)cc2)CC1`, the viability was determined as 85.3%.

For the molecule `OCCN1CCN(CC(O)COc2ccc3ccccc3c2)CC1` (stereo not given), the viability was found to be 92.3%.

Regarding `O=C(NCc1cccnc1)c1ccccc1Br`, the viability was determined as 94.2%.

With `C=CCNC(=O)c1cccc(Br)c1`, the viability came out at 101%.

For `CC(c1nnc(SCC(=O)Nc2sccc2C#N)n1-c1ccc(Cl)cc1)N(C)C` (stereo not given), the viability worked out at 81.2%.

For `O=C(c1cc(S(=O)(=O)N2CCOCC2)ccc1F)N1CCCc2ccccc21`, the viability worked out at 94.3%.

Turning to `CC(C)Oc1ccc(N2CC(C(=O)Nc3ccccc3F)CC2=O)cc1` (stereo not given), the viability was determined as 89.1%.

Consider `COCCn1c(C23CC4CC(CC(C4)C2)C3)n[nH]c1=S`, for which the viability was determined as 75.6%.

Consider `COc1cccc(C2=Nn3c(nnc3-c3ccccc3O)SC2)c1`, for which the viability was determined as 85.7%.

Turning to `COc1cc(OC)c(OC)cc1CN(C)CCc1ccccn1`, the viability was found to be 91.8%.

`CC(=O)c1c(C)nn(CC(O)COc2ccc3c(c2)CCC3)c1C` (stereo not given): the viability came to 83.9%.

Turning to `Cc1cccn2cc(-c3ccccc3)nc12`, the viability was determined as 80.3%.

These data come from PubChem BioAssay.
